Measured values from PubChem BioAssay (NCI).
Where “and” joins values, the source holds several entries; their conditions need not be identical. Equal values may be shown once. Compounds without any hit were thinned out: in the full panel of roughly 83,000, 20% have a hit.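 In brief: 96-well plates, 48 h treatment, single concentration, percent growth endpoint.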 Calls of active or inactive are those of the source.

These molecules were tested on CCRF-CEM leukemia (assay: NCI-60 one-dose screen, 48 h (100 = growth as untreated, 0 = no growth, -100 = all killed)). Details: 10 µM.
Description: Growth inhibition of the CCRF-CEM human tumor cell line is measured as a screen for anti-cancer activity. Cells are grown in 96 well plates and exposed to the test compound for 48 hours. Compounds are tested at a single concentration, which is 10^-5 M for most compounds. The reported endpoint is percent growth (GI% or GIPRCNT), where numbers from 0 - 100% represent growth inhibition, and numbers from -100% - 0 represent cell death. For example, a value of 40 represents 60% growth inhibition. A value of 0 means no net growth occurred over the course of the experiment. A value of -40 indicates 40% of cells at the beginning of the experiment died by the end of the experiment. A value of -100 means all cells are dead at the end of the experiment.
NCI-60 Human Tumor Cell Lines Screen was performed using the standard one-dose NCI protocol, which is described in more detail at https://dtp.cancer.gov/discovery_development/nci-60/default.htm.
Compounds with GIPRCNT values below 10 were considered active. Activity score was based on GIPRCNT using the following formula: […]
Score is 0 for GIPRCNT values of 100 or above, 50 for GIPRCNT values of 0, and 100 for GIPRCNT values of -100.

**Q.** For `S=C(SSC(=S)N1CCCCC1)N1CCCCC1`, which growth is on record?
**A.** Its growth is 91.1% (inactive).

Same assay, conditions: 10 µM unless noted

**Q.** Which growth does the source give for `CO[C@H](/C(C)=C/C=C/C(C)=C/c1coc(C)n1)[C@H](C)[C@H]1C[C@@H](O)[C@@]2(C)O[C@H]2/C=C/[C@@H](C)[C@@H]2C[C@@H](CC(=O)O2)C[C@H]2O[C@@H]2C(=O)O1` here?
**A.** The growth was -3.89% (active).

**Q.** For `CCOC(=O)C(NC(=O)C(Cc1ccc(N(CCCl)CCCl)cc1)NC(C)=O)C(C)C` (centres undefined), which growth is on record?
**A.** The growth was 71.7% (inactive).

**Q.** Which growth does the source give for `COC1=C(C)C(=O)C2=C(C1=O)C(CO)N1C(C#N)C3CC4C(C1C2N1CCOC41)N3C` (centres undefined) here?
**A.** Its growth is -37.8% (active).

**Q.** Which growth does the source give for `CC[C@@]1(O)C[C@H](OC2CC(N(C)C)C(O)C(C)O2)c2c(O)c3c(c(O)c2[C@H]1OC1CC(N(C)C)C(O)C(C)O1)C(=O)c1cccc(O)c1C3=O` (some centres undefined) here?
**A.** The growth was -37.7% (active).

**Q.** For `O=C1c2ccccc2C(=O)C(Cl)C1Cl` (centres undefined), which growth is on record?
**A.** Its growth is -20.8% (active).

**Q.** Which growth does the source give for `Cc1ccc(C(=O)OC(C(=O)O)C(OC(=O)c2ccc(C)cc2)C(=O)O)cc1` (centres undefined) (tested in a mixture with another compound) here?
**A.** The growth was 23% (inactive).

**Q.** How did the growth turn out when `CN1CCN(c2ccc([N+](=O)[O-])c3no[n+]([O-])c23)CC1` was run?
**A.** Its growth is -30.6% (active).

**Q.** `CC[C@](O)(C(=O)O)c1cc2n(c(=O)c1CO)Cc1cc3ccccc3nc1-2` was tested. Which growth did it give?
**A.** The growth was -24.5% (active).

**Q.** Which growth does the source give for `CC[n+]1c(-c2ccccc2)c2cc(N)ccc2c2ccc(N)cc21` here?
**A.** Its growth is 27.5% (inactive).

**Q.** With `COC1CC(CC2CCC(C)C(C(C)C(=O)O)O2)OC2(OC(C)(C3CCC(C)(C4OC(C5OC(O)(CO)C(C)CC5C)CC4C)O3)CC2C)C1C` (centres undefined) as the molecule, how does the growth read?
**A.** The growth was -27.1% (active).

**Q.** Which growth does the source give for `CCCCCCCCCCCC1CCCC(C)N1` (centres undefined) here?
**A.** Its growth is 16.5% (inactive).

**Q.** `Oc1cccc2cccnc12` was tested. Which growth did it give?
**A.** Its growth is 48.8% (inactive) and 99.2% (inactive) and 96% (inactive).

**Q.** For `CC1=C(CO)C2=C(C)C3(CC3)[C@@](C)(O)C(=O)C2=C1`, which growth is on record?
**A.** The growth was 28.6% (inactive).

**Q.** Which growth does the source give for `COc1ccccc1/C=C(/C)[N+](=O)[O-]` here?
**A.** The growth was 8.42% (active) and 99.5% (inactive).

**Q.** How did the growth turn out when `CCC(=O)OC1CCn2c1nc1c2C(=O)C(C)=C(N2CC2)C1=O` (centres undefined) was run?
**A.** Its growth is 70.4% (inactive).

**Q.** Which growth does the source give for `Cc1cc(N=Nc2ccccc2C)ccc1N` here?
**A.** The growth was 4.33% (active).

**Q.** How did the growth turn out when `CC1=C2C(=O)[C@H]3[C@@H](CC=C4C[C@@H](O)CC[C@@]43C)[C@@H]2CC[C@]12O[C@@H]1C[C@H](C)CN[C@H]1[C@H]2C` was run?
**A.** The growth was 89.5% (inactive).

**Q.** How did the growth turn out when `Oc1cc[c]([Hg][Cl])cc1` was run?
**A.** The growth was 55.2% (inactive).

**Q.** For `COc1ccc(OC)c(/C=C/[N+](=O)[O-])c1`, which growth is on record?
**A.** The growth was 8.78% (active).

**Q.** `C[C@]12CC[C@H](O)CC1=CC[C@@H]1[C@@H]2CC[C@]2(C)C(=O)CC[C@@H]12` was tested. Which growth did it give?
**A.** Its growth is 76.3% (inactive).

**Q.** For `CC(=O)O[C@H]1C[C@@H]2OC3C=C(C)CCC3(C)[C@@]1(C)[C@@]21CO1` (some centres undefined), which growth is on record?
**A.** Its growth is 2.26% (active).

**Q.** `Cc1c(N)nc([C@H](CC(N)=O)NC[C@H](N)C(N)=O)nc1C(=O)N[C@H](C(=O)N[C@H](C)[C@@H](O)[C@H](C)C(=O)N[C@H](C(=O)NCCc1nc(-c2nc(C(=O)NCCC[S+](C)C)cs2)cs1)[C@@H](C)O)C(OC1OC(CO)C(O)C(O)C1OC1OC(CO)C(O)C(OC(N)=O)C1O)c1cnc[nH]1` (some centres undefined) was tested. Which growth did it give?
**A.** The growth was 51.6% [2.5 µM] (inactive).

**Q.** Which growth does the source give for `CC[C@@]1(O)C[C@H](OC2CC(N(C)C)C(OC3CC(O)C(OC4CCC(=O)C(C)O4)C(C)O3)C(C)O2)c2c(cc3c(c2O)C(=O)c2c(O)ccc(O)c2C3=O)[C@H]1C(=O)OC` (some centres undefined) here?
**A.** Its growth is 4.1% (active).

**Q.** Which growth does the source give for `CC[C@@]1(O)C(=O)OCc2c1cc1n(c2=O)Cc2cc3ccccc3nc2-1` here?
**A.** The growth was -28.1% (active).

**Q.** How did the growth turn out when `C[C@H]1CCC/C=C/[C@@H]2C[C@H](O)C[C@H]2[C@H](O)/C=C/C(=O)O1` was run?
**A.** Its growth is 7.53% (active).

**Q.** Which growth does the source give for `COc1cccc2c1cc([N+](=O)[O-])c1c(C(=O)O)cc3c(c12)OCO3` here?
**A.** The growth was 45.8% (inactive) and 77.6% (inactive).

**Q.** Which growth does the source give for `CCC1(O)CC(OC2CC(N(C)C)C(OC3CC4OC5CC(=O)C(C)OC5OC4C(C)O3)C(C)O2)c2c(cc3c(c2O)C(=O)c2c(O)ccc(O)c2C3=O)C1C(=O)OC` (centres undefined) here?
**A.** The growth was -31.2% (active).

Same assay, conditions: 100 µM

**Q.** Which growth does the source give for `S=C(SSC(=S)N1CCCCC1)N1CCCCC1` here?
**A.** Its growth is -38.1% (active).
